From PubChem BioAssay
Hits are enriched below; roughly 6.5% of the tested compounds scored in any of these assays.
Vaccinia Venus = inhibitors of vaccinia virus (Venus reporter) | Vaccinia virus Venus reporter expression, fluorescence | Potency, µM (doses to about 36.5 µM), without a hit: top-dose activity change, negative = inhibition, most hits filed as inhibitors | 330,000 compounds, 0.46% hits | AID 720580; calls by dose curve; tested in A549 cells; further: potency means the concentration at half of the fitted maximal effect; nearly all actives have a fitted effect of over 30% in size
FMDV antiviral = antivirals against foot and mouth disease virus; Potency, µM (titrated, usually from 57.9 µM), without a hit: top-dose activity change, negative = inhibition, usual class: inhibitors; AID 1159524; FMDV antiviral cell-based qHTS; 410,000 compounds, 1.2% hits; calls by dose curve; tested in HEK293T cells; further: read-out not given here; potency means the concentration at half of the fitted maximal effect; nearly all actives have a fitted effect of over 45% in size
Lassa entry inh = Lassa virus entry inhibition; 300,000 compounds, 1.2% hits; Lassa virus pseudotype entry inhibition, cell reporter; Potency, µM (top dose mostly 37.9 µM), without a hit: at the highest dose activity change, negative = inhibition, hits mostly inhibitors; calls by dose curve; tested in HEK293 cells; further: potency means the concentration at half of the fitted maximal effect; nearly all actives have a fitted effect of over 50% in size
Vaccinia mCherry = inhibitors of vaccinia virus infection (mCherry reporter signal) | 310,000 compounds, 0.63% hits | AID 720579 | Potency, µM (series often up to 36.5 µM), without a hit: at the highest dose activity change, negative = inhibition, actives largely listed as inhibitors | Vaccinia virus mCherry reporter infection, fluorescence; calls by dose curve; tested in A549 cells; further: potency means the concentration at half of the fitted maximal effect; nearly all actives have a fitted effect of over 35% in size
HCMV inh = inhibitors of human cytomegalovirus; 410,000 compounds, 4.5% hits; HFF cells, HCMV-luciferase reporter, 72 h; active compounds read low; activity change, negative = inhibition, % at 57.5 µM; in the data active means activity change below about -60%; inconclusive means no clear call, values can overlap the other calls; inactive means above about -39%
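Steps: HFFs plated, 16 h 37C; compounds added; HCMV-luciferase added to MOI 1 PFU/cell; 72 h 37C; OneGlo reagent, 5 min room temperature; luminescence read, normalized to controls.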
MARV entry inh = blocks Marburg virus binding to or entry into cells; 300,000 compounds, 1.8% hits; Marburg virus pseudotyped entry inhibition, cell reporter; Potency, µM (top dose mostly 37.8 µM), for the others: at the top dose activity change, negative = inhibition, most hits filed as inhibitors; AID 540276; calls by dose curve; tested in HEK293 cells; further: potency means the concentration at half of the fitted maximal effect
* marks the source's active call; other numbers are inactive results; i = inactive; ? = inconclusive; . = no result given; + = active, no number; [ ] = dose if it differs, or a comment. On the % scale 0 is the no-effect control and ±100 the full control effect.

SMILES | Vaccinia Venus | FMDV antiviral | Lassa entry inh | Vaccinia mCherry | HCMV inh | MARV entry inh
O=C(NC1CCCCCC1)c1c(O)c2cccc3c2n(c1=O)CCC3 | . | . | . | . | . | 0%
CC(NC(=O)Cn1ccsc1=N)C12CC3CC(CC(C3)C1)C2 (stereo not drawn) | -11% | -28% | ? | i | 1 | 10µM*
Cc1cc(N)ncc1[N+](=O)[O-] | -2% | 11% | 11%[46.1 µM] | -6% | 55 | -1%[46.1 µM]
C1CCN(CCCNC2C3CC4CC(C3)CC2C4)C1 (stereo not drawn) | -15% | -1% | ? | i | -84* | ?
Cc1cc(C(=O)NCC2CCC3(CCN(Cc4cc(F)ccc4F)CC3)O2)n(C)n1 (stereo not drawn) | -11% | 0% | . | -20% | . | .
C(=N\Nc1nc(-c2ccccc2)cs1)/c1ccncc1 | 2% | 36% | ? | -53% | 16 | -19%[46.1 µM]
CCOc1ccccc1N(CC(=O)Nc1ccccc1)S(=O)(=O)c1ccccc1 | . | 10% | . | . | -98* | .
COc1cc2c(NC3CCN(C)CC3)nc(N3CCCN(C)CC3)nc2cc1OCCCN1CCCCC1 | 3.5µM* | . | . | 4µM* | . | .
COc1ccccc1N1CCN(S(=O)(=O)CCNC(=O)C23CC4CC(CC(C4)C2)C3)CC1 | . | 14µM* | . | . | -13 | .
CCOC(=O)CC(NC(=O)C(Cc1ccc(N(CCCl)CCCl)cc1)NC(C)=O)C(=O)OCC (stereo not drawn) | -8% | -30% | ? | i | -92* | ?
COc1ccccc1CN1C(=O)C(C)ON=C1c1ccccc1F (stereo not drawn) | -1% | -19% | . | i | -80* | .
CCc1ccc(CCC(=O)Nc2ccc(C(=O)O)cc2)o1 | . | -8% | . | . | + | .
Cc1[nH]c2ccccc2c1C(=O)COC(=O)c1c(-c2c(F)cccc2Cl)noc1C | ? | 32µM* | -26% | -15% | -71* | ?
COc1ccc(NC(=O)CCc2c(C)nc3c(c2C)c(=O)n(C)c(=O)n3C)cc1OC | 1% | -15% | 11%[46.1 µM] | -5% | 1 | -18%[46.1 µM]
COc1ccc(/C=N/NC(=O)c2cc3c(OC)ccc(OC)c3[nH]2)cc1O | ? | -1% | ? | 7.1µM* | ? | ?
O=C(NCC1CCC2(CCN(Cc3cc4ccccc4o3)CC2)O1)c1ccccc1 (stereo not drawn) | -1% | 0% | . | -5% | . | .
NC(=O)C1CCCN(Cc2ccc3c(c2)CN(Cc2ccccc2)CCO3)C1 (stereo not drawn) | 1% | 2% | . | -5% | . | .
Cc1no[n+]([O-])c1COc1ccccc1/C=N/n1nnnc1N | ? | -19% | ? | ? | -75* | ?
N#Cc1c(C(F)(F)F)cc(-c2cccs2)nc1SCC(=O)Nc1cccc(Br)c1 | ? | 0% | 1%[46.1 µM] | ? | -70* | -20%[46.1 µM]
Cc1ccsc1/C=C1\C(=O)NC(=S)N(C)C1=O | . | 32µM* | . | . | -102* | .
Cc1ccc(C)c(NC(=O)c2cc(-c3cc(C)c(C)cc3O)n[nH]2)c1 | . | 46% | . | . | -78* | .
COc1ccc(-c2csc(NC(=O)c3cccc(N4C(=O)CCC4=O)c3)n2)cc1OC | -7% | -18% | -1% | i | 5 | ?
Cc1cccc(NC2=CC(c3cccc(Br)c3)N(c3cccc(C)c3)C2=O)c1 (stereo not drawn) | -3% | -19% | 22%[46.1 µM] | -12% | 18 | 11%[46.1 µM]
O=C(OCn1ncc(Cl)c(Cl)c1=O)c1ccc(C(F)(F)F)cc1 | . | ? | ? | . | -86* | ?
Cc1ccc(-n2nc3c(N4CCC(C(=O)NCc5ccc(C)o5)CC4)nnc(C)c3c2C)cc1 | . | -18% | . | . | -67* | .
SMILES | Vaccinia Venus | FMDV antiviral | Lassa entry inh | Vaccinia mCherry | HCMV inh | MARV entry inh
COc1ccc(C(=O)CN2C(=O)c3ccccc3S2(=O)=O)cc1 | -14% | 5.6µM* | ? | -2% | -92* | ?
NC1(C(=O)O)CSSC1 | ? | -1% | ? | ? | -80* | ?
COc1ccc(CC(=O)N2CC3ON=C(c4c(F)cccc4Cl)C3C2)cc1 (stereo not drawn) | . | . | . | . | 52 | .
O=[N+]([O-])c1nn(-c2ccc3c(c2)OCCO3)n(O)c1=Nc1ccccc1 | -10% | 7.9µM* | 7.1µM* | -14% | -95* | 1.5µM*
CC(C)CN=Cc1c(O)c([N+](=O)[O-])cc2oc3c(c12)CCCC3 | -17% | 32µM* | -16% | i | 12 | ?
O=C(Nc1cccc(Cl)c1)c1cccc(Oc2ccc([N+](=O)[O-])cc2Cl)c1 | . | ? | -6% | . | -89* | -29%
Cc1nc2c(c(C)c1CCC(=O)Nc1cccc(C(F)(F)F)c1)c(=O)n(C)c(=O)n2C | 0% | ? | -2%[46.1 µM] | 6% | -16 | 0%[46.1 µM]
O=C(Cn1c(=O)oc2cc(S(=O)(=O)NCc3ccccc3)ccc21)N(CCO)Cc1ccccc1 | -19% | 38% | -17%[46.1 µM] | -18% | ? | .
OC1(c2cccc(C(F)(F)F)c2)CCN(c2ccc(-c3ccccc3)nn2)CC1 | -13% | 50% | ? | -7% | 17 | 13%
CO[C@H]1C[C@@H]2CC[C@@H](C)[C@@](O)(O2)C(=O)C(=O)N2CCCC[C@H]2C(=O)OC([C@H](C)C[C@@H]2CC[C@@H](O)[C@H](OC)C2)CC(=O)[C@H](C)/C=C(\C)[C@@H](O)[C@@H](OC)C(=O)[C@H](C)C[C@H](C)/C=C/C=C/C=C/1C (stereo partly drawn) | -24% | -20% | . | -26% | . | .
COc1ccc(-c2ccc(CN3C(C(C)C)C(=O)N(Cc4cn(CCC5OCCO5)nn4)CCS3(=O)=O)cc2)cn1 (stereo not drawn) | . | . | 1%[46.1 µM] | . | . | .
CCOc1cc(CNCCO)cc(Br)c1OCc1ccc(Cl)cc1 | ? | ? | ? | ? | -99* | ?
CC(C)NC(=O)C1CCN(C(=O)c2cc3sccc3n2Cc2ccc(F)cc2)CC1 | ? | . | ? | ? | . | 8.2µM*
CCCn1cnc2c(SCc3ccccc3Cl)nc(N)nc21 | -20% | 6% | 11µM* | -17% | ? | 7.1µM*
COc1ccc2c(c1)[C@@H](NS(C)(=O)=O)[C@H](C)[C@@H](c1ccccc1)N2Cc1cccc(F)c1 | . | . | . | . | -9 | .
O[C@H]1CN(CC2CCCCC2)[C@@H](c2ccc(Cl)cc2)C[C@@H]1n1cc(C2CC2)nn1 | ? | ? | . | -27% | -71* | .
O=S1(=O)CCC(NC(=S)NC2CCS(=O)(=O)C2)C1 (stereo not drawn) | -8% | 7% | ? | i | -4 | ?
Cc1cccnc1NC(=O)c1ccc2c(c1)NC(=O)C(C)S2 (stereo not drawn) | -6% | 0% | ? | i | -27 | 9%
Cc1nc2ccccn2c1-c1csc(NCc2ccco2)n1 | . | ? | ? | . | -12 | -15%
